Screening data: PubChem BioAssay, several laboratories
Compounds with a hit are over-represented: about 32% of the library has one in this group of screens.
CYP2C9 inh: blockers of cytochrome P450 2C9 activity – biochemical, luminescence, ADME assay, primary screen | P11712 | CYP2C9 Supersomes, luciferin-H conversion | inhibition, % at 5 µM | 96,000 compounds, 20% hits | AID 777, 2007;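 active means blocking of liver enzyme CYP2C9 beyond about 50% at 5 µM, limit read from the data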
CYP2C9 act: human CYP2C9 activators, primary screen, biochemical, luminescence. recombinant CYP2C9, luciferin-H conversion; stronger effect = higher value; factor 1 = untreated enzyme, 0 = blocked. activation factor at 5 µM. 96,000 compounds, 1.4% hits;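 active means activation factor of 2 or more for CYP2C9 at a 5 µM dose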
PostGolgi ctrl: growth inhibition of yeast control strain, primary screen, counter-screen for post-Golgi transport modulator project | efflux-deficient yeast background strain, growth absorbance A615, 16 h | inhibition, % at 10 µM | 98,000 compounds, 5% hits | AID 738, 2007
CYP2C19 inhib: blockers of cytochrome P450 2C19 activity – biochemical, luminescence, ADME assay, primary screen | inhibition, % at 5 µM | P33261 | CYP2C19 Supersomes, luciferin-H EGE luminescence, 30 min | AID 778, 2007 | 96,000 compounds, 21% hits;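 active means CYP2C19 inhibition above a set limit at 5 µM in the primary screen, cut at about 50% in these data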
Target sequence (P33261 whole entry, looked up): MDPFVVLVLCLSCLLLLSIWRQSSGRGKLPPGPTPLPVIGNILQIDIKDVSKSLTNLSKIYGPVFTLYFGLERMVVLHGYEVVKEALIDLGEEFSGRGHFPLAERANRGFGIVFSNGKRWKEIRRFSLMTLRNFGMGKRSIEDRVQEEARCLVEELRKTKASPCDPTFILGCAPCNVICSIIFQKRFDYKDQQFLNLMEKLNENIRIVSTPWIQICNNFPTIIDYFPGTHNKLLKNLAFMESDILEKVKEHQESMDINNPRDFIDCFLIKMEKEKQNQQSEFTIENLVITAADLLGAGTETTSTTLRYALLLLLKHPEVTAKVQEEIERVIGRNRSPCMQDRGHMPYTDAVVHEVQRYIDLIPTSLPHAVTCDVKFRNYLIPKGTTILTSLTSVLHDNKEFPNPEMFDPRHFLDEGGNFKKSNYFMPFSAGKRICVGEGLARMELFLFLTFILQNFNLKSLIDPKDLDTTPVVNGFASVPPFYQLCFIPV
CYP2C19 act: human CYP2C19 activators, primary screen, biochemical, luminescence; 96,000 tested, under 10 active; recombinant CYP2C19, luciferin-H EGE luminescence; stronger effect = higher value; 0 = fully inhibited enzyme, 1 = untreated enzyme; activation factor at 5 µM;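 active means activation factor of at least 2 at 5 µM in the primary screen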
PostGolgi yeast: phenotypic screen on post-Golgi transport, primary screen; 98,000 compounds, 0.9% hits; inhibition, % at 10 µM; post-Golgi transport phenotypic cell assay;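 further: yeast cells grown in 1536-well plates; yeast grown about 18 h at 30C before absorbance read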
Hits are given with their value; i = inactive; nt = no result given. Unless noted, no stated cut-off is given here; in the data, active means inhibition above about 30%; inactive means the rest.

SMILES	CYP2C9 inh	CYP2C9 act	PostGolgi ctrl	CYP2C19 inhib	CYP2C19 act	PostGolgi yeast
Fc1cccc(Cn2cc(C(=S)N3CCCCC3)c3ccccc32)c1	i	i	i	i	i	i
O=C1c2ccccc2C(O)(Cc2ccccc2)N1C1CCCCC1 (configuration not stated)	i	i	i	i	i	i
CC(C)c1ccc(CNc2cc(N3CCCC3)ccc2[N+](=O)[O-])cc1	52.6	i	i	i	i	i
Cc1ccc(NC(=O)Cc2nnc(SCC(=O)c3ccc(Br)cc3)n2C)cc1	i	i	i	i	i	i
CCOc1ccc(CCNC(=O)CCn2cccc2)cc1OCC	i	i	i	i	i	i
COc1ccc(C(CNC(=O)c2ccc(S(=O)(=O)N3CCOCC3)cc2)N2CCCCC2)cc1 (configuration not stated)	nt	nt	i	nt	nt	i
O=C(NCC1CCS(=O)(=O)C1)NCC1CCS(=O)(=O)C1 (configuration not stated)	i	i	i	i	i	i
COC(=O)c1cc(=O)c2ccc(OC)cc2o1	i	i	nt	i	i	nt
CCOC(=O)Cc1csc(NC(=O)COc2ccc(OC)cc2)n1	i	i	i	i	i	i
CO/N=C/NC(=O)NOCc1c(Cl)cccc1Cl	i	i	32	i	i	i
Cc1cccc(-c2noc(CCC(=O)NCC3CCCO3)n2)c1 (configuration not stated)	i	i	i	60	i	i
COc1ccc(C(=O)c2cn[nH]c2-c2cc(Cl)ccc2O)cc1	92.4	i	i	98.5	i	i
CN1CCN(CCC(=O)Nc2ccccc2Cl)CC1	nt	nt	i	nt	nt	i
O=S1(=O)N=C(N2CCCc3ccccc32)c2ccccc21	i	i	i	i	i	i
CCCOP(=O)(c1ccc(N(C)C)cc1)C(O)c1cccnc1 (configuration not stated)	i	i	i	i	i	i
Cc1ccc(CNc2oc(C)nc2C#N)cc1	i	i	i	i	i	i
CC(C)OC(=O)CSc1nnc(-c2ccc(O)cc2)n1Cc1ccccc1	i	i	i	64	i	i
O=C(CNC(=O)Cc1ccccc1)NCC(=O)OCc1ccccc1	i	i	i	i	i	i
O=C(Cn1cc(C(=O)c2cccs2)c2ccccc21)NCc1ccc2c(c1)OCO2	73	i	i	64	i	i
O=C(/C=C/c1c(Cl)cccc1Cl)Nc1ccncc1	93.1	i	92.0	93.7	i	51.5
COC(=O)CSc1nnc(SCc2ccccc2)s1	i	i	i	i	i	i
COc1ccc(/C=C/C(=O)c2sc(-c3ccccc3)nc2C)cc1	i	i	i	i	i	i
CCOC(=O)c1c(C)nc2c(c1C)/C(=N/O)CC(C)(C)C2	54	i	i	64	i	i
COC(=O)C1=C(C)N(Cc2ccc(OC)c(OC)c2)C(=O)C1	i	i	i	i	i	i
Cc1ccc(N2C(=O)C(Cl)=C(NCCO)C2=O)c(C)c1	i	i	i	i	i	i
SMILES	CYP2C9 inh	CYP2C9 act	PostGolgi ctrl	CYP2C19 inhib	CYP2C19 act	PostGolgi yeast
CC(=O)NC(Cc1ccc(C(C)C)cc1)C(=O)NC1CCN(c2nc(C)cc(C)n2)CC1 (configuration not stated)	i	i	i	60	i	i
Cc1c(C#N)c2ccccc2n1CCOc1ccccc1F	51	i	67	i	i	i
O=C(NCc1ccccc1)C1CC2CCCC(C1)C2=O (configuration not stated)	i	i	i	i	i	i
CC(=O)NCCc1ccc(S(=O)(=O)Nc2cccnc2)cc1	i	i	33	i	i	i
CCCNC(=O)COC(=O)c1ccccc1OCc1ccc(Cl)cc1	78	i	i	87	i	i
Cc1cccc(OCCn2c(-c3ccco3)nc3ccccc32)c1	i	i	30	i	i	i
CCCC(CCC)C(=O)NNc1cc(=O)c2c(=O)n(C)c(=O)n(C)c2[nH]1	i	i	i	i	i	i
CCCCc1ccc(/C=C2\C(=O)c3ccccc3C(O)=C2C(=O)OCC)cc1	90	i	i	67	i	i
CCCc1cc(N2CCCC(C(=O)Nc3ccc(OC)cc3OC)C2)n2ncnc2n1 (configuration not stated)	i	i	i	i	i	i
Cc1cc2ncn(-c3ncnc4sc5c(c34)CCCC5)c2cc1C	66	i	39	83	i	i
CC(=O)N(CCCN1CCOCC1)Cc1ccncc1	i	i	i	i	i	i
Cc1ccc(CC(=O)Nc2cccc(C)n2)cc1	i	i	i	74	i	i
CCOC(=O)C1CCN(C(=O)c2cc3c(-c4ccc(OC)c(OC)c4)nn(C)c3s2)CC1	94.7	i	i	92.3	i	i
CCCCNC(=O)COC(=O)c1ccc(NS(=O)(=O)c2ccc3c(c2)OCCO3)cc1	91	i	i	i	i	i
CCOC(=O)C(NC(=O)CC)(N1CCc2ccccc2C1)C(F)(F)F (configuration not stated)	56	i	i	i	i	i
COc1ccc(OC)c(C2=NOC(C(=O)Nc3cc(C)nn3-c3ccccc3)C2)c1 (configuration not stated)	i	i	41	i	i	i
O=C1CC(C(=O)O)c2ccccc2N1 (configuration not stated)	i	i	i	i	i	i
CCOn1c(-n2nc(C)cc2C)nc2ccccc2c1=O	i	i	i	62.8	i	i
Cc1cc(C(=O)Nc2cccc(C(=O)O)c2)c(C)o1	i	i	i	i	i	i
COc1ccccc1N=c1oc2cc(O)ccc2cc1C(N)=O	71	i	i	i	i	i
C=CCNC(=S)NNC(=O)CCC(O)CCCCC (configuration not stated)	i	i	i	i	i	i
COC(=O)c1c(-c2ccncc2)csc1NC(=O)c1ccoc1C	74.3	i	i	93.7	i	i
Cn1nc(-c2ccccc2)c(CSc2ccccc2Cl)c1Cl	i	i	i	i	i	i
COC(=O)CSc1nnc(C2COc3ccccc3O2)n1-c1ccccc1 (configuration not stated)	i	i	i	58	i	i
O=C(COC(=O)c1ccccn1)Nc1nccs1	i	i	i	i	i	i
COC(=O)c1cn(CC(=O)N2CCCCCC2)c2ccccc12	i	i	i	92	i	i
